Screens: PubChem BioAssay, National Center for Advancing Translational Sciences (NCATS)
Sampled rows, rich in hits. Any-hit rate of the full collection: about 19%.
Pf growth 48h: P. falciparum growth inhibition at 48 hours (one generation); P. falciparum luciferase growth in erythrocytes, 48 h; Potency, µM (top dose mostly 28.7 µM), inactives show top-dose activity change, negative = inhibition, most hits filed as inhibitors; 310,000 tested, 5.9% active; note: potency is the fitted concentration of half-maximal effect; % is set by controls: 0 for no effect and ±100 for the full control effect
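Read-out is firefly luciferase luminescence from an integrated reporter in P. falciparum, so falling signal marks reduced parasite growth. Infected erythrocytes were at 2% hematocrit and 0.1% parasitemia (final) in Albumax-supplemented RPMI 1640.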
AMA1 RON2 block: inhibitors of Plasmodium falciparum AMA1-RON2 interaction; AlphaScreen AMA1-biotinylated RON2 peptide binding; Potency, µM (highest dose often 58.2 µM), for inactives: at the highest dose activity change, negative = inhibition, hits mostly inhibitors; 360,000 tested, 0.2% active;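 note: potency is the fitted concentration of half-maximal effect; 0% = vehicle wells and -100% = peptide control; nearly all actives have a fitted effect of over 45% in size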
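AMA1 (3D7) with his tag at 25 nM final met compounds first, then biotinylated RON2 peptide at 25 nM; detection used donor plus acceptor beads, 10 µg/mL apiece, read by AlphaScreen after 30 min at room temperature.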
Pf growth 96h: inhibits malaria parasite growth, 96 h; P. falciparum luciferase reporter growth, 96 h; Potency, µM (series often up to 28.7 µM), for inactives: top-dose activity change, negative = inhibition, most hits filed as inhibitors; 320,000 tested, 6.9% active; note: potency is the fitted concentration of half-maximal effect; % is set by controls: 0 for no effect and ±100 for the full control effect
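Luminescence readout: decreased luciferase signal marks inhibited growth of reporter-expressing P. falciparum in infected red cells (2% hematocrit, 0.05% parasitemia final), exposed to compound two generations (96 h, 37 C, 5% CO2).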
SARS PLP yeast: SARS-CoV PLP inhibition in yeast; S. cerevisiae expressing SARS-CoV PLpro, growth rescue; Potency, µM (series often up to 32.9 µM), for inactives: at the top dose activity, positive = growth rescue, most hits filed as activators; AID 485353; 330,000 tested, 0.19% active; calls by dose curve; note: potency is the fitted concentration of half-maximal effect; 0% is about no effect; nearly all actives have a fitted effect of over 55% in size
Shiga inhibitor: blocks Shiga toxin action in Vero cells; Vero cells, Shiga toxin protein synthesis inhibition reporter; inhibition, % at 38.7 µM; 290,000 tested, 9.2% active; AID 2315; in the data active = inhibition mostly above about 28%, no sharp cut-off; inactive = mostly below about 43%; note: 0% is about no effect
Cycloheximide cs: affects cycloheximide protein synthesis inhibition readout, counter-screen; cell reporter, cycloheximide protein synthesis inhibition counterscreen; max response, %; 300,000 tested, 12% active; AID 2314; in the data active = max response mostly above about 13%, no sharp cut-off; inactive = mostly below about 14%; note: read at 38.3 µM for the half of the compounds with a filed dose; 0% is about no effect
Active calls of the source: *; i = inactive; ? = inconclusive; . = no result shown; [ ] = dose if it differs, or a comment. Unless noted, calls come from the whole dose curve; as a rule, active = well fitted curve in the direction sought with a large enough effect; inconclusive = small, poorly fitted or top-dose-only effect, or another doubt; inactive = no such curve, though single readings can be large; an effect the other way counts as inactive or inconclusive.

SMILES	Pf growth 48h	AMA1 RON2 block	Pf growth 96h	SARS PLP yeast	Shiga inhibitor	Cycloheximide cs
COc1ccc(C(=O)c2coc(-c3ccccc3C(=O)O)c2C(=O)O)cc1	4%	-12%	25%	14%	5	5
CCOC(=O)CCn1c(=S)n(CCC(=O)OCC)c2ccccc21	3.7µM*	9%	42%	4%	-12	-3
Cc1ccccc1C(=O)N/N=C/c1cccc2ccccc12	?	5%	?	2%	46*	16*
CCOc1ccc(NC(=O)CSc2nccn2Cc2ccco2)cc1	?	-7%	0%	2%	41*	31*
CSc1cccc(NC(=O)C2CCCN2S(=O)(=O)c2ccc(Br)s2)c1 (stereo not given)	.	-7%	10µM*	-15%	35	17
CCN(CC)S(=O)(=O)c1ccc(N2CCOCC2)c(NS(=O)(=O)c2ccc(OC)cc2)c1	51%	0%	?	1%	-1	9
Cc1cccc(N2C(=O)CC(Sc3nc(-c4ccccc4)c4cc(Cl)ccc4n3)C2=O)c1 (stereo not given)	-1%	-1%	178%	-9%	-18	-1
COc1cc(NC(=O)Cc2nn(C)c(=O)c3ccccc23)cc(OC)c1OC	13µM*	3%	10µM*	10%	24	20*
CSc1nnc(CCNS(=O)(=O)c2ccccc2Br)n1C	15%	8%	0%	-1%	28	15
Cc1cccc(C2c3[nH]c4ccccc4c3CCN2C(=O)c2noc3c2CCCC3)n1 (stereo not given)	?	?	13µM*	-4%	12	1
Cc1ccc(S(=O)(=O)N2CCC(=O)N([C@H](COCc3cccc(Cl)c3)Cc3ccccc3)CC2)cc1	.	3%	.	.	.	.
COc1ccc(-c2nc(Cc3ccc(Cl)cc3)no2)cc1OC	7%	-4%	.	-5%	-5	-2
CC(=O)OC(/C(O)=C(\C#N)c1nc2ccccc2[nH]1)c1ccccc1 (stereo not given)	?	26%	9.3µM*	2%	18	10
CCCn1c(C)cc(C(=O)Cn2nnc3ccccc3c2=O)c1C	423%	-5%	i	-1%	82*	35*
CCC(=O)Nc1cccc(NC(=O)c2ccccc2Br)c1	33%	10%	-7%	-5%	-12	-4
CC(C)CC(NC(N)=O)C(=O)NCCc1ccc(Cl)cc1 (stereo not given)	4%	9%	5%	1%	-12	2
COC(=O)N/N=C/c1cc(C)n(-c2ccc(F)cc2)c1C	-2%	22%	11%	1%	88*	37*
CC(C)(C)c1ccc(C(=O)NC(=S)NCC2CCCO2)cc1 (stereo not given)	?	11%	-16%	13µM*	148*	17*
COC(=O)c1sccc1NC(=S)N1CCN(c2cc(C)ccc2C)CC1	10µM*	-16%	-24%	-85%	-3	-5
CC(C)C(=O)N1CCN(c2ccccc2NC(=O)c2ccc(Br)o2)CC1	.	-9%	.	-6%	.	.
O=C(CSc1nnc(-c2cccs2)o1)N1CCCCC1	.	2%	?	8%	113*	48*
